Data as given in PubChem BioAssay (NCATS).
Records with an inconclusive call do not appear. Calls of active or inactive are those of the source. Calls come from the whole dose curve; as a rule, active = well fitted curve in the direction sought with a large enough effect; inconclusive = small, poorly fitted or top-dose-only effect, or another doubt; inactive = no such curve, though single readings can be large; an effect the other way counts as inactive or inconclusive.

Key:
[1] = target: Glutathione peroxidase 1 (Homo sapiens) (UniProt P07203); assay: Primary qHTS Assay for Inhibitors of Recombinant Selenoprotein Glutathione Peroxidase 1 (GPX1) (AID 1845191); note: nearly all actives have a fitted effect of over 65% in size
In short: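 Recombinant GPX1 (10 nM final) was preincubated with compound for 30 min at room temperature, then reacted with 1 mM GSH, 0.5 mM CHP, 0.5 mM NADPH and 100 nM glutathione reductase; NADPH fluorescence (340/450 nm) was read at 0 and 15 min.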

[2] = target: Phospholipid hydroperoxide glutathione peroxidase GPX4 (Homo sapiens) (UniProt P36969); assay: Primary qHTS Assay for Inhibitors of Recombinant Selenoprotein Glutathione Peroxidase 4 (GPX4) (AID 1845192); note: nearly all actives have a fitted effect of over 65% in size
In short: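 GR-coupled readout: 100 nM GR, 1 mM GSH, 0.5 mM NADPH; NADPH fluorescence (ex 340/em 450 nm) read at t=0 and after 15 min RT. GPX4 200 nM, preincubated 30 min with compound; substrate 0.5 mM CHP.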

[3] = target: Luciferin 4-monooxygenase (Photinus pyralis) (UniProt P08659); assay: Primary firefly luciferase (FLuc) qHTS assay for identification of artifact compounds. (AID 1845220); note: nearly all actives have a fitted effect of over 60% in size; note: potency is the fitted concentration of half-maximal effect
In short: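 In this counter-screen for luciferase artifacts, test compounds met substrate (10 uM each luciferin and ATP) before 10 nM enzyme started the reaction. Light output was measured 5 min later.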

[4] = Primary fluorescence-based thiol-reactive (MSTI) qHTS assay for identification of artifact compounds. (AID 1845221); note: nearly all actives have a fitted effect of over 65% in size; note: potency is the fitted concentration of half-maximal effect
In short: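 A multi-concentration qHTS design tested compounds against 4 uM MSTI, pH 7.4 phosphate-buffered saline. Plates were protected from light for 1 h at room temperature before imaging fluorescence.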

[5] = test system: Nanoluciferase (engineered Oplophorus gracilirostris luciferase); assay: Primary Nanoluciferase (NLuc) qHTS assay for identification of artifact compounds. (AID 1845222);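 note: NLuc secreted into diluted conditioned medium of S16 cells; series mostly up to about 54 µM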
In short: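 Using secreted nanoluciferase in S16 culture medium (0.22 um filtered, 1:55 dilution), compounds were preincubated 15 min at RT. Signal was generated with Nano-Glo reagent (1:100) over 5 min.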

[6] = Primary redox qHTS assay for identification of artifact compounds. (AID 1845223)
In short: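 Amplex Red (25 uM) and HRP (250 mU/mL) in HBSS, with compounds for 15 min, then 250 uM DTT for 30 min, room temperature, dark. Fluorescence 525/598 nm read; normalized to DMSO and 10 uM DA3003; Hill fit.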

Measured: Potency

Sequence of Phospholipid hydroperoxide glutathione peroxidase GPX4 (Homo sapiens) (P36969 whole entry, looked up): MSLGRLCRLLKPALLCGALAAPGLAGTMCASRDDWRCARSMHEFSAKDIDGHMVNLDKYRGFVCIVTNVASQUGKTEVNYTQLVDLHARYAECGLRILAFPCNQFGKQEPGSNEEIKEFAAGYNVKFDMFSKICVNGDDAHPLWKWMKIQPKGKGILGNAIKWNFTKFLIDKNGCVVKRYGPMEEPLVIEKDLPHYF
Sequence of Glutathione peroxidase 1 (Homo sapiens) (P07203 whole entry, looked up): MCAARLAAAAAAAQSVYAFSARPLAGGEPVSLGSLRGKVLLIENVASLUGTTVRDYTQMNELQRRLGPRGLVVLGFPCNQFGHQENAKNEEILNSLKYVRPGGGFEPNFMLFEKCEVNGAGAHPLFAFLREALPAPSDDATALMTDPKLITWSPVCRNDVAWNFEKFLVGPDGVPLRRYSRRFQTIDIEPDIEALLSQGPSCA

C/C(=C\CCC(C)C1=CCC2(C)OC3=C(CC12)C(=O)C(O)CC3)CO (stereo not given)
inactive: [1] | [2] | [3] | [4] | [5] | [6]

Cc1ccc(C(C)C)c(O[C@@H]2O[C@H](CO)[C@@H](O)[C@H](O)[C@H]2O)c1
inactive: [1] | [2] | [3] | [5] | [6]
active: [4] 10.4 µM

COc1ccc2c(NC(=O)Nc3cccc(C(F)(F)F)n3)ccnc2c1
inactive: [1] | [2] | [3] | [4] | [5] | [6]

O=[N+]([O-])c1cn2c(n1)OC[C@@H](OCc1ccc(-c3ccc(OC(F)(F)F)cc3)nc1)C2
inactive: [1] | [2] | [3] | [4] | [5] | [6]

C[C@@H]1O[C@@H](O[C@H]2[C@@H]3C=CO[C@@H](O[C@@H]4O[C@H](CO)[C@@H](O)[C@H](O)[C@H]4O)[C@@H]3[C@@]3(CO)O[C@@H]23)[C@H](O)[C@H](OC(=O)/C=C/c2ccccc2)[C@H]1O
inactive: [1] | [2] | [3] | [4] | [5] | [6]

NCC(CNc1nc(Nc2cccc(NC(=O)N3CCCC3)c2)ncc1I)C(=O)c1cccs1 (stereo not given)
inactive: [1] | [2] | [3] | [4] | [5] | [6]

Nc1nc(Cl)nc2c1ncn2C1OC(CO)C(O)C1F (stereo not given)
inactive: [1] | [2] | [3] | [4] | [5] | [6]

CC(O)(C(=O)C1CC1(CO)COC1OC(CO)C(O)C(O)C1O)C1C(O)CC2C3CC=C4CC(O)CC(O)C4(C)C3C(O)CC21C (stereo not given)
inactive: [1] | [2] | [3] | [4] | [5] | [6]

CC(C)c1noc(C2CCN(c3ncnc(Nc4ccc(S(C)(=O)=O)cc4F)c3[N+](=O)[O-])CC2)n1
inactive: [1] | [2] | [3] | [4] | [5] | [6]

Cc1nc2ccc(-n3ncc(C(=O)c4cc5ccccc5[nH]4)c3N)cc2[nH]1
active: [3] 3.38 µM
inactive: [1] | [2] | [4] | [5] | [6]

Cc1cc2ncc(C(=O)NCC(C)(C)NCC(=O)N3CCC[C@H]3C#N)cn2n1
inactive: [1] | [2] | [3] | [4] | [5] | [6]

CCC(C)CC(=O)OC1C(=O)C(CO)=CC(O)C1C(C)C (stereo not given)
inactive: [1] | [2] | [3] | [4] | [5] | [6]

Clc1ccc(Nc2nc3ccccc3c3nc(C4CCCCC4)[nH]c23)cc1Cl
inactive: [1] | [2] | [3] | [4] | [5] | [6]

CC[N+]1(C/C2=C/CCCCCC2)CCC(NC(=O)C2c3cc(Cl)ccc3Oc3ccc(Cl)cc32)CC1 (stereo not given)
inactive: [1] | [2] | [3] | [4] | [5] | [6]

COc1cc(O)c2c(c1)C1OC1C[C@H](O)[C@H](O)C(=O)/C=C\C[C@H](C)OC2=O (stereo not given in full)
inactive: [1] | [2] | [3] | [4] | [5] | [6]

CCN1CCN(Cc2ccc(C(=O)Nc3ccc(C)c(Oc4ccc5c(c4)CC(=O)N5)c3)cc2C(F)(F)F)CC1
inactive: [1] | [2] | [3] | [4] | [5] | [6]

O=C(COc1ccc(C(=O)c2ccccc2)cc1)NC1CCN(Cc2ccccc2)CC1
inactive: [1] | [2] | [3] | [4] | [5] | [6]

CCO[C@H]1CN(C2CCC(O)(c3ccc4c(c3)OCO4)CC2)C[C@@H]1NC(=O)CNC(=O)c1cccc(C(F)(F)F)c1 (stereo not given in full)
inactive: [1] | [2] | [3] | [4] | [5] | [6]

CCN(CCNC(=O)Nc1ccccc1Br)c1cccc(C)c1
inactive: [1] | [2] | [3] | [5] | [6]
active: [4] 2.67 µM

C=C[C@H](/C=C\c1ccc(O)cc1)c1ccc(O)cc1
inactive: [1] | [2] | [3] | [4] | [5] | [6]

Cn1cc(-c2cnn3c(N)c(Br)c([C@@H]4CCCNC4)nc23)cn1
inactive: [1] | [2] | [3] | [4] | [5] | [6]

CC/C=C\CC1C(=O)C=CC1(CCCCC1CCC(=O)O1)OC(C)=O (stereo not given)
inactive: [1] | [2] | [3] | [4] | [5] | [6]

Cn1cc(-c2ccc(F)c(C(F)(F)F)c2)nc1C1CCN(c2ncnc3[nH]ncc23)CC1
inactive: [1] | [2] | [3] | [4] | [5] | [6]

CCOC(=O)c1ccc(OCCC2CCN(c3ccc(C)nn3)CC2)cc1
inactive: [1] | [2] | [3] | [4] | [5] | [6]

O=C(Nc1ccn(Cc2ccc(O)cc2C(F)(F)F)n1)c1c(F)cccc1F
inactive: [1] | [2] | [3] | [4] | [5] | [6]

Cn1nc(C(C)(C)C)cc1C(=O)N[C@@H](Cc1cccc(Cl)c1)C(=O)NCC#N
inactive: [1] | [2] | [3] | [4] | [5] | [6]

O=c1cc(N2CCN(c3cccc(C(F)(F)F)c3)CC2)[nH]c(=O)n1C1CCCCC1
inactive: [1] | [2] | [3] | [4] | [5] | [6]

C[C@H]1[C@H](/C=C/c2ccc(-c3ccccc3C#N)cn2)[C@@H]2[C@@H](C)OC(=O)[C@@H]2C[C@@H]1C
inactive: [1] | [2] | [3] | [4] | [5] | [6]

O=C(Nc1ccc(-n2nc(C(F)(F)F)cc2C(F)(F)F)cc1)c1ccncc1F
inactive: [1] | [2] | [3] | [4] | [5] | [6]

O=C(NCCCN1CCOCC1)c1cnn2c(-c3ccccc3)cc(-c3ccccc3)nc12
inactive: [1] | [2] | [3] | [4] | [5] | [6]
